# Some compounds were tested as several samples or in several runs, with calls that do not always agree. Active and inactive are the calls of the source. Rule for the calls: active = hit-call score of the fitted dose curve at least 0.9, where 1 is the maximum; inactive = score below 0.9.
# Experiment: ATG_DR4_LXR_CIS: Attagene CIS-FACTORIAL HepG2 Assay for human Liver X Receptor (LXR), DR4 submotif (AID 2282929)
# Conditions: HepG2 Attagene DR4 cis-reporter, mRNA transcription; actives raise or lower the signal
# Description: ATG_CIS is a cell-based, multiplexed-readout assay that uses HepG2, a human liver cell line, with measurements taken at 24 hours after chemical dosing in a 24-well plate.ATG_DR4_LXR_CIS is one of 52 assay component(s) measured or calculated from the ATG_CIS assay. It is designed to make measurements of mRNA induction, a form of inducible reporter, as detected with fluorescence intensity signals by Reverse transcription polymerase chain reaction (RT-PCR) and Capillary electrophoresis technology.Data from the assay component ATG_DR4_LXR_CIS was analyzed into 1 assay endpoint. This assay endpoint, ATG_DR4_LXR_CIS, was analyzed with bidirectional fitting relative to DMSO as the negative control and baseline of activity. Using a type of inducible reporter, measures of mRNA for gain or loss-of-signal activity can be used to understand the reporter gene at the transcription factor-level as they relate to the gene NR1H2 and NR1H3. Furthermore, this assay endpoint can be referred to as a primary readout, because this assay has produced multiple assay endpoints where this one serves a reporter gene function. To generalize the intended target to other relatable targets, this assay endpoint is annotated to the nuclear receptor intended target family, where the subfamily is non-steroidal.
# Human liver HepG2 cells are transiently transfected with multiple reporter transcription units (MRTUs) in 6-well plates using FuGene 6 reagent (Roche; 3 ml FuGene/1 mg DNA). The MRTU constructs are regulated by a cis-regulating element (promoter). […] A major difference between the CIS and TRANS system is that in CIS activities of endogenous TFs are measured, whereas the TRANS assay evaluates changes in activities of exogenous, chimeric NR-Gal4 proteins. […] At the end of 24 hour incubation, total RNA was isolated using TriZol reagent (Invitrogen). The isolated RNA is then reverse-transcribed using oligo(dT) primer and Mo-MLV reverse transcriptase (Invitrogen) with DNAse I (Ambion) treatment for 30 min. The one-tenth of the produced cDNA was amplified by PCR using Taq DNA polymerase (Invitrogen) and two reporter sequence-specific primers. The PCR products were fluorescently labeled by primer extension with 6-arboxyfluorescein (6-FAM) 5'-labeled reporter sequence-specific primer (2 min at 95 C, 20 s at 68 C and 10 min at 72 C) and these products were digested with 5U of HpaI (New England Biolabs) for 2h at 37 C. The fragments were purified using Qiaquick PCR columns (Qiagen), analyzed on an ABI 3130xL genetic analyzer (Applied Biosystems) with peak positions identified by using a set of X-rhodamine (ROX)-labeled MapMarker1000 molecular weight standards (BioVentures). The raw capillary electrophoresis data was processed using Attagraph software (Attagene).
Structure (SMILES),outcome,AC50
N#CCC#N,inactive,
CCOC(=O)OC1=C(c2cc(C)ccc2C)C(=O)NC12CCC(OC)CC2 (stereo not given),inactive,
CC1(C)COP(Oc2ccccc2)OC1,inactive,
C=CC(Cl)CCl (stereo not given),inactive,
CNC(=O)O/N=C/C(C)(C)S(C)(=O)=O,inactive,
Cc1ccccc1OP(=O)(Oc1ccccc1)Oc1ccccc1,,12.3 µM (active)
CCN(CC)C(=O)C(Cl)=C(C)OP(=O)(OC)OC,inactive,
Oc1cccc(-c2ccccc2)c1,inactive,
CCCCOC(C)=O,inactive,
[F][Sn]([c]1ccccc1)([c]1ccccc1)[c]1ccccc1,,0.528 µM (active)
Cc1ccc2nc3sc(=O)sc3nc2c1,,22.4 µM (active)
O=C(NC(=O)c1c(F)cccc1F)Nc1cc(Cl)c(Oc2ncc(C(F)(F)F)cc2Cl)c(Cl)c1,,4.57 µM (active)
CCOP(=S)(OCC)O/N=C(\C#N)c1ccccc1,,27.7 µM (active)
Cc1cc(C(C)(C)c2ccc(O)c(C)c2)ccc1O,,12.1 µM (active)
COc1ccccc1N,inactive,
ClCCN1CCOCC1,inactive,
CC(C)CC(C)(c1ccc(O)cc1)c1ccc(O)cc1,,11.1 µM (active)
O=c1[nH]c2ccccc2n1C1CCN(CCCC(c2ccc(F)cc2)c2ccc(F)cc2)CC1,,5.83 µM (active)
CCN(CCO)CCO,inactive,
Clc1cccc(Cl)c1Cl,inactive,

Structure (SMILES),outcome,AC50
O=C(NC(=O)c1c(F)cccc1F)Nc1cc(Cl)c(F)c(Cl)c1F,,0.512 µM (active)
Nc1ccc(N)cc1,inactive,44.6 µM (active)
O=C1c2ccccc2C(=O)C1C(=O)C(c1ccccc1)c1ccc(Cl)cc1 (stereo not given),inactive,
Nc1ncn[nH]1,inactive,
CC(C)(C)c1cc([N+](=O)[O-])cc(C(C)(C)C)c1O,inactive,
CCCCN(CCCC)C(=S)[S-].CCCCN(CCCC)C(=S)[S-].[Ni+2],inactive,
NC(=O)c1ccc(N)nc1,inactive,
Oc1c(Br)cc(Br)cc1Br,inactive,
CCC[CH2][Sn]([CH2]CCC)([CH2]CCC)[CH2]CCC,,3.31 µM (active)
O=S(=O)(Oc1ccc(Cl)cc1)c1ccc(Cl)cc1,,34.9 µM (active)
CCOc1cc(C=O)ccc1O,inactive,
Cc1ccc(OP(=O)(Oc2ccc(C)cc2C)Oc2ccc(C)cc2C)c(C)c1,,11.3 µM (active)
CC(c1ccc(O)cc1)c1ccc(O)cc1,inactive,
CC(C)C(C)(N)C#N (stereo not given),inactive,
c1ccc2c(c1)Oc1ccccc1O2,inactive,
CCOCn1c(-c2ccc(Cl)cc2)c(C#N)c(Br)c1C(F)(F)F,,8.63 µM (active)
CC(C)(c1ccccc1)c1cc(-n2nc3ccccc3n2)c(O)c(C(C)(C)c2ccccc2)c1,inactive,
OC[P+](CO)(CO)CO,inactive,
Brc1c(Br)c(Br)c(Oc2c(Br)c(Br)c(Br)c(Br)c2Br)c(Br)c1Br,inactive,
